These results are taken from PubChem BioAssay (Tox21).

A number with no mark means an inactive call. Records with an inconclusive call do not appear. Active and inactive are the calls of the source. Unless noted, the call rests on the fitted dose curve; in most records, active means well fitted curve in the direction sought with a large enough effect in the repeat runs; inconclusive means weak or mixed curves; inactive means no such curve, though single readings can be large; an effect the other way counts as inactive or inconclusive.

The nature of experiment [1]: qHTS assay to identify small molecule antagonists of the estrogen related receptor (ERR) signaling pathway from Tox21 library - cell viability counter screen (AID 1224834). Further: nearly all actives have a fitted effect of over 30% in size. The essentials: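 ERR reporter cells were plated 6 h before compound addition, then exposed to test compounds in DMSO for 17.5 h at 37 C. Viability was read as CellTiter-Fluor fluorescence after a 30-minute incubation at 37 C.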

Experiment [2] has as its target Luciferin 4-monooxygenase (Photinus pyralis) (UniProt P08659). Nature of the experiment: qHTS assay to identify small molecule inhibitors of firefly luciferase (AID 1224835). Further: nearly all actives have a fitted effect of over 25% in size. Further: potency means the concentration at half of the fitted maximal effect. The method in brief: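 Inhibition of purified Photinus luciferase is measured by luminescence. Substrate levels (D-luciferin, ATP) sit at their KM values. Each compound is tested in a concentration series.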
For orientation: qHTS replaces the single test concentration by a dilution series.

A short description of experiment [3]: qHTS assay to identify small molecule agonists of the constitutive androstane receptor (CAR) signaling pathway - cell viability counter screen (AID 1224836). Further: nearly all actives have a fitted effect of over 45% in size. The method in brief:
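Viability read-out: CellTiter-Fluor fluorescence after 23 h compound exposure at 37 C/5% CO2 in double-stable HepG2-CYP2B6-hCAR cells, with PK11195 present at 0.75 uM final; compounds tested in 15-point titration.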

Experiment [4] in a line: qHTS assay to identify small molecule antagonists of the constitutive androstane receptor (CAR) signaling pathway - cell viability counter screen (AID 1224837). Further: nearly all actives have a fitted effect of over 45% in size. The method in brief: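 HepG2 cells stably expressing hCAR and a CYP2B6-2.2kb reporter were plated and pre-incubated 4 hr at 37 C/5% CO2, then given compounds at 15 concentrations plus 50 nM CITCO (final). After 23 hr, viability was read by CellTiter-Fluor fluorescence.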

The target of experiment [5] is Nuclear receptor subfamily 1 group I member 3 (Homo sapiens) (UniProt Q14994). Nature of the experiment: qHTS assay to identify small molecule antagonists of the constitutive androstane receptor (CAR) signaling pathway (AID 1224838). Further: nearly all actives have a fitted effect of over 40% in size. The essentials: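 HepG2 cells stably co-transfected with hCAR and a CYP2B6-2.2kb luciferase reporter were seeded 4 h before compound addition at 15 concentrations. Cells were stimulated with 50 nM CITCO (final) for 24 h at 37 C; luciferase luminescence was then read.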

Experiment [6] has the same target. Nature of the experiment: qHTS assay to identify small molecule agonists of the constitutive androstane receptor (CAR) signaling pathway (AID 1224839). Further: nearly all actives have a fitted effect of over 15% in size. The method in brief:
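Luminescence read-out (ONE-Glo, 30 min, room temperature) from double-stable HepG2-CYP2B6-hCAR cells exposed 24 h to 15-point compound series in presence of 0.75 uM PK11195 final.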

A short description of experiment [7]: qHTS assay to identify small molecule antagonists of the estrogen related receptor signaling pathway with the pleiotropic PPARgamma coactivator (PGC) from Tox21 10K library - cell viability counter screen (AID 1224840; active means well fitted cell-killing curve with a large enough effect in the repeat runs, not every such curve was filed as active; further: nearly all actives have a fitted effect of over 40% in size). The method in brief:
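PGC/ERR cells were seeded at 2,000 cells/well and left 6 hours at 37 C/5% CO2 before pin-tool addition of compounds in DMSO. After 17.5 hours at 37 C, CellTiter-Fluor was added and fluorescence read 30 minutes later.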

Experiment [8] addresses Thyrotropin receptor (Homo sapiens) (UniProt P16473). Nature of the experiment: qHTS assay to identify small molecule agonists of the thyroid stimulating hormone receptor (TSHR) signaling pathway (AID 1224843; calls by dose curve; further: nearly all actives have a fitted effect of over 45% in size). The essentials: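 Screening of the Tox21 10K collection used HEK293 cells engineered with TSHR at 800 cells per well. After a 30-min room-temperature compound exposure, HTRF cAMP reagents were added and fluorescence recorded 1 h later.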

The nature of experiment [9]: qHTS assay to identify small molecule agonists of the hypoxia (HIF-1) signaling pathway - cell viability counter screen (AID 1224844; calls by dose curve; further: nearly all actives have a fitted effect of over 50% in size; further: potency means the concentration at half of the fitted maximal effect). The method in brief:
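HRE-bla ME-180 cells in medium with 0.5% dialyzed FBS were preincubated 5 hrs at 37C, exposed to compounds for 17 hrs, then viability was read as CellTiter-Glo luminescence after 30 min at room temperature, in the reporter wells.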

A short description of experiment [10]: qHTS assay to identify small molecule agonists of H2AX (AID 1224845; active means well fitted activation curve with a large enough effect in the signal ratio in the repeat runs, not every such curve was filed as active; the % refers to the signal ratio). The method in brief:
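Phospho-H2AX Ser139 measured by HTRF (ex 320 nm; em 665 and 620 nm) after 24 hr antibody incubation. Compounds, 15 concentrations, 0.76% DMSO, were applied to CHO-K1 cells for 3hr at 37C before lysis.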

The nature of experiment [11]: qHTS assay to identify small molecule agonists of the hypoxia (HIF-1) signaling pathway (AID 1224846; active means well fitted activation curve with a large enough effect in the signal ratio in the repeat runs, not every such curve was filed as active; the % refers to the signal ratio). The method in brief: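 HRE-bla ME-180 cells (beta-lactamase reporter under hypoxia response element) were plated at 2,000 cells/well in medium with 0.5% dialyzed FBS, rested 5 hrs, then given compounds in DMSO for 17 hrs at 37C, 5% CO2. Reporter induction was read with CCF4-AM FRET substrate.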

A short description of experiment [12]: qHTS assay to identify small molecule agonists of H2AX - cell viability counter screen (AID 1224847; calls by dose curve;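 further: wild-type CHO-K1 cells; top concentration of the series differs between compounds; nearly all actives have a fitted effect of over 30% in size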). The essentials:
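CHO-K1 wt, 1000 cells/well, o/n 37C; cpds 15 conc, 3 h 37C, 0.76% DMSO; CellTiter-Glo, 30 min RT, luminescence.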

Experiment [13] can be described thus: qHTS RealTime-Glo MT Cell Viability Assay in HepG2 cells - 24 hour (AID 1224867). Further: nearly all actives have a fitted effect of over 50% in size. The method in brief: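 HepG2 cells were seeded at 600 cells/well together with NanoLuc luciferase and a cell-permeant prosubstrate, preincubated 5 h at 37 C/5% CO2, then pin-dosed with compounds in DMSO. Nonlytic luminescence from viable cells was read at each time point.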
Experiment [14] in a line: qHTS RealTime-Glo MT Cell Viability Assay in HEK293 cells - 32 hour (AID 1224868). Further: top concentration of the series differs between compounds; nearly all actives have a fitted effect of over 50% in size. The method in brief: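 HEK293 cells were seeded at 600 cells/well together with NanoLuc luciferase and cell-permeant prosubstrate, preincubated 5 h at 37 C/5% CO2, then given compound in DMSO by pintool. Luminescence from viable-cell prosubstrate reduction was read repeatedly over 40 h.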

Experiment [15] can be described thus: qHTS RealTime-Glo MT Cell Viability Assay in HepG2 cells - 40 hour (AID 1224870). Further: nearly all actives have a fitted effect of over 50% in size. The method in brief: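 Real-time viability: cells seeded at 600 per well together with NanoLuc and cell-permeant prosubstrate, compounds added after 5 h incubation. Luminescence tracked at 0, 8, 16, 24, 32 and 40 h of exposure.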
Experiment [16] can be described thus: A CellTox Green Cytotoxicity Assay to monitor cytotoxicity in HEK293 cells - 0 hour (AID 1224869). Further: nearly all actives have a fitted effect of over 50% in size. The essentials:
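HEK293 cells premixed with CellTox Green dye were seeded at 600 cells/well and left 5 h at 37 C/5% CO2 before pin transfer of 23 nL compound in DMSO. Fluorescence from dye bound to dead-cell DNA was read during 40 h treatment.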

Experiment [17] is described as follows: qHTS assay to identify small molecule agonists of the estrogen related receptor signaling pathway with the pleiotropic PPARgamma coactivator (PGC) from Tox21 10K library (AID 1224842). Further: nearly all actives have a fitted effect of over 15% in size. The essentials:
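Luminescence from One-Glo (30 min, room temperature) measured after PGC/ERR cells had 18 h at 37 C with pinned compound (23 nL in DMSO). Cells had been seeded at 2,000 per well and pre-incubated 6 h.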

A short description of experiment [18]: qHTS assay to identify small molecule agonists of the estrogen related receptor (ERR) signaling pathway from Tox21 library (AID 1224849; calls by dose curve; further: nearly all actives have a fitted effect of over 15% in size). Conditions: ERR reporter cell line, ONE-Glo luciferase, 18 h; at 92.4 µM (top of the series) unless noted. The method in brief:
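ERR reporter cell line (NTP) seeded, rested 6 h at 37 C/5% CO2, then pinned with Tox21 compounds in DMSO. After 18 h at 37 C, ONE-Glo luciferase luminescence was read following 30 min at room temperature.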

Experiment [19] is described as follows: qHTS assay to identify small molecule antagonists of the estrogen related receptor signaling pathway with the pleiotropic PPARgamma coactivator (PGC) from Tox21 10K library (AID 1224841; call rule not given here). The essentials:
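PGC/ERR reporter cells were seeded at 2,000 cells/well and held 6 hours at 37 C/5% CO2 before pin-tool addition of compounds in DMSO. After 18 hours at 37 C, One-Glo was added and luminescence read after 30 minutes at room temperature.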

The nature of experiment [20]: qHTS assay to identify small molecule antagonists of the estrogen related receptor (ERR) signaling pathway from Tox21 library (AID 1224848). Further: nearly all actives have a fitted effect of over 50% in size. The method in brief: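 Antagonist-mode screen of the Tox21 10K library in an NTP-provided ERR reporter cell line; 18 h compound exposure at 37 C, luminescence measured with ONE-Glo.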
On the % scale 0 is the no-effect control and ±100 the full control effect.

Sequence of Luciferin 4-monooxygenase (Photinus pyralis) (P08659 whole entry, looked up): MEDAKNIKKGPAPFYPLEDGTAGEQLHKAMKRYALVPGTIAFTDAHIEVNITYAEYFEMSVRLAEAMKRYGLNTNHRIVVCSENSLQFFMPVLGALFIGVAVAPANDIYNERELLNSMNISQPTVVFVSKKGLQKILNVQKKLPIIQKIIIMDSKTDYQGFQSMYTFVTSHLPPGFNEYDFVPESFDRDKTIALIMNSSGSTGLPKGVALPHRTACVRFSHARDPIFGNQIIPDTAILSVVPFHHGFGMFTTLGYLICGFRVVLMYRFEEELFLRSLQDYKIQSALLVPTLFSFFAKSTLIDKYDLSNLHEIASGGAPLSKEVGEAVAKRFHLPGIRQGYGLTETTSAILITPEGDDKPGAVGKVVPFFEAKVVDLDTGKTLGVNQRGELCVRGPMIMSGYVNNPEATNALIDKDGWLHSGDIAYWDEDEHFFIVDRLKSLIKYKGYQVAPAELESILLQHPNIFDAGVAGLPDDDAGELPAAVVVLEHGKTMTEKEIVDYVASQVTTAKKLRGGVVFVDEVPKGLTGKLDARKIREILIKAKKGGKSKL
Sequence of Thyrotropin receptor (Homo sapiens) (P16473 whole entry, looked up): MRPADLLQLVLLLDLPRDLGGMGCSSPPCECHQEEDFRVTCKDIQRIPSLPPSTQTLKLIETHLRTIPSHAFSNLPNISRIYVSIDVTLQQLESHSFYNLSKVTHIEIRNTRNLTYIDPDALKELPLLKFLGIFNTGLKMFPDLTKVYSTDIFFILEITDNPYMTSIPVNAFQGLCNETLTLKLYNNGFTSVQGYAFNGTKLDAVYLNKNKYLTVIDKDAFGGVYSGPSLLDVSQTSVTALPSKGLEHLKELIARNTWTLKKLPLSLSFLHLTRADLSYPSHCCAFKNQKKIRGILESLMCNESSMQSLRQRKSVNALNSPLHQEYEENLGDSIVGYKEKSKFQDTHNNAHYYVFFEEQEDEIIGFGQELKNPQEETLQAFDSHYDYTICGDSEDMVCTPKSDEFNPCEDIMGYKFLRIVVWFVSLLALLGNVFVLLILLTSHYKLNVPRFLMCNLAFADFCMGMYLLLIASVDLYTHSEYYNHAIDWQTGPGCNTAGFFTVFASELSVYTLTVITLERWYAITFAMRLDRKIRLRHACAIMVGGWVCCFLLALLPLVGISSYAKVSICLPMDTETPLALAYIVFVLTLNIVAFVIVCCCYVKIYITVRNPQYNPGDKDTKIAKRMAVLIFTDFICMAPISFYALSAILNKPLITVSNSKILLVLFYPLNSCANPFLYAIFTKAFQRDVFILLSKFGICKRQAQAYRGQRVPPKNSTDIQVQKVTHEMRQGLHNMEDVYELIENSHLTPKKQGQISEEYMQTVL
Sequence of Nuclear receptor subfamily 1 group I member 3 (Homo sapiens) (Q14994 whole entry, looked up): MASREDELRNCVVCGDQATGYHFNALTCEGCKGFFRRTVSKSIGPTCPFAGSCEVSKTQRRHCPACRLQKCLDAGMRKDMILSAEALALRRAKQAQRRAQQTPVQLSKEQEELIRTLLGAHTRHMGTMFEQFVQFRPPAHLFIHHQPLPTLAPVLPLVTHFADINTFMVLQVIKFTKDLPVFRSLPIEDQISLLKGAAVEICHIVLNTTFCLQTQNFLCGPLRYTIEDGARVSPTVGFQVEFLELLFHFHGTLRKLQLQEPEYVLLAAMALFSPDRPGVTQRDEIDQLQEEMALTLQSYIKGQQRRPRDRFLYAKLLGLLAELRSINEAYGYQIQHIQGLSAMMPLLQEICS

Take `CCC(C)(C)C1CCC(O)CC1` (stereo unspecified): the Potency entry in experiment [1], in [3], in experiment [4], in experiment [5], in [6] and in experiment [7] was “inactive” throughout. In addition, the Potency result in experiment [8], in [9], in [10], in experiment [12], in experiment [13] and in [14] was “inactive” throughout. Moreover, the Potency result in experiment [15] is “inactive”. Besides, in [2], the Potency was 79.6 µM (active). Also, the compound was classed as inactive in experiment [11].
On to `O=C(O)c1ccc(CO)o1`, for which the Potency result in experiment [1], in experiment [2], in experiment [3], in experiment [4], in experiment [5] and in experiment [6] was “inactive” each time. In addition, the Potency result in [7], in experiment [8], in experiment [9], in experiment [12], in experiment [13] and in experiment [14] was “inactive” each time. Also, the Potency entry in [16] and in [15] was “inactive” in each case. For the same compound, the compound was classed as inactive in experiment [11].
On to `CC(C)(C)C(=O)C(Oc1ccc(Cl)cc1)n1ccnc1` (stereo unspecified), for which the Potency result in experiment [1], in [2], in [3], in experiment [4], in [5] and in experiment [6] was “inactive” throughout. The Potency entry in experiment [7], in experiment [17], in experiment [10], in experiment [12], in experiment [13] and in experiment [16] was “inactive” throughout. Besides, the Potency entry in experiment [15] is “inactive”. In addition, the result in [11] was inactive. Further, in [18], the activity change, positive = activation is -21.7% [at 42.5 µM].
Turning to `C/C(=N/NC(=O)c1ccncc1)C(=O)O`, the Potency result in experiment [1], in [2], in experiment [3], in experiment [4], in [5] and in experiment [6] was “inactive” each time. The Potency entry in experiment [7], in experiment [8], in [9], in experiment [10], in experiment [13] and in experiment [14] was “inactive” in each case. In addition, the Potency entry in [16] and in [15] was “inactive” throughout. Moreover, the outcome in [11] was inactive.
For the compound `CCOC(=N)CC(=O)OCC`, the Potency entry in experiment [1], in experiment [2], in experiment [3], in experiment [4], in experiment [5] and in [6] was “inactive” each time. Besides, the Potency entry in experiment [7], in [8], in [10], in [12], in experiment [13] and in [14] was “inactive” in each case. Besides, the Potency entry in [15] was “inactive”. Also, the Potency in [9] was 19.5 µM (active).
In the case of `CC1CN(c2cc3c(cc2F)c(=O)c(C(=O)O)cn3-c2ccc(F)cc2F)CCN1` (stereo unspecified), the viability change, negative = cytotoxic in experiment [1] is 4.3% [at 8.39 µM]; in experiment [3], -1.43% [at 8.39 µM]; in experiment [7], 0.948% [at 8.39 µM]. In experiment [2], the activity change, negative = inhibition is 1.15% [at 10.5 µM]. For the same compound, the values for the activity change, negative = cytotoxicity in experiment [4], in experiment [12] and in [13] were 6.26% [at 8.39 µM], 1.23% [at 14 µM] and 4.21% [at 6.97 µM], respectively. Also, the activity, negative = inhibition in experiment [5] was 9.29% [at 8.39 µM]. The activation in experiment [6] is -1.5% [at 8.39 µM]; in experiment [8] it was -2.32% [at 8.39 µM]; in experiment [11], 0.362% [at 7.01 µM]. Moreover, the activation (H2AX phosphorylation) in experiment [10] was -0.572% [at 14 µM]. In addition, the activity change, negative = cytotoxic in experiment [14] was 5.72% [at 6.97 µM]; in experiment [15], 3.59% [at 6.97 µM]. Moreover, the cytotoxicity in experiment [16] is -3.88% [at 6.97 µM].
On to `CN1Cc2cc(C(=O)N3CCC(C4CCNCC4)CC3)ccc2N[C@@H](CC(=O)O)C1=O`, for which the Potency result in experiment [1], in experiment [2], in experiment [3], in [4], in experiment [5] and in [6] was “inactive” throughout. For the same compound, the Potency entry in experiment [19], in [17], in [8], in experiment [9], in [10] and in [12] was “inactive” in each case. Besides, the Potency entry in experiment [20], in [13], in experiment [14], in experiment [16] and in experiment [15] was “inactive” throughout. The result in [11] was inactive. Moreover, in experiment [18], the activity change, positive = activation is 7.88% [at 42.5 µM].
In the case of `O=C(O)c1c(O)c(-c2ccccc2)nc2ccccc12`, the Potency entry in experiment [1], in [3], in experiment [4], in experiment [5], in experiment [7] and in [8] was “inactive” each time. The Potency entry in [10], in experiment [12], in experiment [13], in [14] and in experiment [15] was “inactive” each time. The Potency in experiment [2] is 34.7 µM (active). Also, the compound was classed as inactive in [11].
